{"source": "the supplement of paper PMC8728848", "test_in_all_cases": "glycan array binding signal (z-score within array); higher = stronger binding", "conditions_in_all_cases": "glycan notation: IUPAC condensed, linker removed", "key": {"[1]": {"target": "Fuc(a1-2)Gal(b1-3)GlcNAc", "in_short": "(§1)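 The Consortium for Functional Glycomics database supplied 3228 glycan arrays, of which those lacking an available protein sequence were dropped. The binding signal, a within-array Z-score, was averaged across arrays of the same protein sequence and across linkers. Negative scores can be read as non-binding.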"}, "[2]": {"target": "Fuc(a1-2)Gal(b1-3)GlcNAc(b1-2)Man(a1-3)[Fuc(a1-2)Gal(b1-3)GlcNAc(b1-2)Man(a1-6)]Man(b1-4)GlcNAc(b1-4)[Fuc(a1-6)]GlcNAc", "in_short": "as §1"}, "[3]": {"target": "Fuc(a1-2)Gal(b1-3)GlcNAc(b1-3)GalNAc", "in_short": "as §1"}, "[4]": {"target": "Fuc(a1-2)Gal(b1-3)GlcNAc(b1-3)[Neu5Ac(a2-6)Gal(b1-4)GlcNAc(b1-6)]Gal(b1-4)Glc", "in_short": "as §1"}, "[5]": {"target": "Fuc(a1-2)Gal(b1-4)GlcNAc(b1-6)GalNAc", "in_short": "as §1"}, "[6]": {"target": "Fuc(a1-2)[Gal(a1-3)]Gal(b1-4)GlcNAc(b1-2)Man", "in_short": "as §1"}, "[7]": {"target": "Fuc(a1-2)[Gal(a1-3)]Gal(b1-4)GlcNAc(b1-2)Man(a1-3)[Fuc(a1-2)[Gal(a1-3)]Gal(b1-4)GlcNAc(b1-2)Man(a1-6)]Man(b1-4)GlcNAc(b1-4)GlcNAc", "in_short": "as §1"}, "[8]": {"target": "Fuc(a1-2)[Gal(a1-3)]Gal(b1-4)GlcNAc(b1-3)GalNAc", "in_short": "as §1"}, "[9]": {"target": "Fuc(a1-2)[Gal(a1-3)]Gal(b1-4)GlcNAc(b1-3)[Fuc(a1-2)[Gal(a1-3)]Gal(b1-4)GlcNAc(b1-6)]GalNAc", "in_short": "as §1"}, "[10]": {"target": "Fuc(a1-2)[GalNAc(a1-3)]Gal(b1-4)GlcNAc(b1-2)Man", "in_short": "as §1"}, "[11]": {"target": "Fuc(a1-3)[Gal(b1-4)]GlcNAc(b1-3)GalNAc", "in_short": "as §1"}, "[12]": {"target": "Fuc(a1-4)GlcNAc", "in_short": "as §1"}, "[13]": {"target": "Gal(a1-3)Gal(b1-4)GlcNAc(b1-2)Man(a1-3)[Gal(a1-3)Gal(b1-4)GlcNAc(b1-2)Man(a1-6)]Man(b1-4)GlcNAc(b1-4)GlcNAc", "in_short": "as §1"}, "[14]": {"target": "Gal(a1-3)[Gal(a1-4)]Gal(b1-4)GlcNAc", "in_short": "as §1"}, "[15]": {"target": "Gal(a1-4)Gal(b1-4)GlcNAc(b1-2)Man(a1-3)[Gal(a1-4)Gal(b1-4)GlcNAc(b1-2)Man(a1-6)]Man(b1-4)GlcNAc(b1-4)GlcNAc", "in_short": "as §1"}, "[16]": {"target": "Gal(b1-3)Gal", "in_short": "as §1"}, "[17]": {"target": "Gal(b1-3)GalNAc(a1-3)[Fuc(a1-2)]Gal(b1-4)Glc", "in_short": "as §1"}, "[18]": {"target": "Gal(b1-3)GlcNAc(b1-6)GalNAc", "in_short": "as §1"}, "[19]": {"target": "Gal(b1-3)GlcNAc6S", "in_short": "as §1"}, "[20]": {"target": "Gal(b1-3)[Fuc(a1-4)]GlcNAc", "in_short": "as §1"}, "[21]": {"target": "Gal(b1-4)Gal", "in_short": "as §1"}, "[22]": {"target": "Gal(b1-4)GlcNAc(b1-2)Man(a1-3)[GlcNAc(b1-2)Man(a1-6)]Man(b1-4)GlcNAc(b1-4)GlcNAc", "in_short": "as §1"}, "[23]": {"target": "Gal(b1-4)GlcNAc(b1-2)Man(a1-6)[Man(a1-3)]Man(b1-4)GlcNAc(b1-4)GlcNAc", "in_short": "as §1"}, "[24]": {"target": "Gal(b1-4)GlcNAc(b1-2)[Gal(b1-4)GlcNAc(b1-4)]Man(a1-3)[Gal(b1-4)GlcNAc(b1-2)[Gal(b1-4)GlcNAc(b1-6)]Man(a1-6)]Man(b1-4)GlcNAc(b1-4)GlcNAc", "in_short": "as §1"}, "[25]": {"target": "Gal(b1-4)GlcNAc(b1-2)[Gal(b1-4)GlcNAc(b1-6)]Man(a1-6)[Gal(b1-4)GlcNAc(b1-2)Man(a1-3)]Man(b1-4)GlcNAc(b1-4)[Fuc(a1-6)]GlcNAc", "in_short": "as §1"}, "[26]": {"target": "Gal(b1-4)GlcNAc(b1-3)Gal(b1-4)GlcNAc(b1-2)Man(a1-3)[Gal(b1-4)GlcNAc(b1-3)Gal(b1-4)GlcNAc(b1-2)Man(a1-6)]Man(b1-4)GlcNAc(b1-4)GlcNAc", "in_short": "as §1"}, "[27]": {"target": "Gal(b1-4)GlcNAc(b1-3)Gal(b1-4)GlcNAc(b1-2)[Gal(b1-4)GlcNAc(b1-3)Gal(b1-4)GlcNAc(b1-6)]Man(a1-6)[Gal(b1-4)GlcNAc(b1-3)Gal(b1-4)GlcNAc(b1-2)Man(a1-3)]Man(b1-4)GlcNAc(b1-4)GlcNAc", "in_short": "as §1"}, "[28]": {"target": "Gal(b1-4)GlcNAc(b1-3)Gal(b1-4)GlcNAc(b1-6)[Gal(b1-3)]GalNAc", "in_short": "as §1"}}, "note": "This is one part of a sample in which the strongest signals are shown more often than they occur.", "data": [{"binder": "PX15642A-pgi-501-20-501 (Parabacteroides gingivalis) (protein) CELDRDPEGKDFQQPYTSFVQTKQNRDGLYALLRNTENPRMHFYQELQSDMYCTTITDGNSLAPFVNWDLGILNDHGRADEDEVSGIAGYYFVYNRLNQQANAFVNNTEAALQNQVYKNSTEIANAKSFLAEGKVLQALAIWRLMDRFSFHESVTEVNSGAKDLGVILLKEYNPGYIGPRATKAQCYDYILSRLSEAIEVLPENRESVLYVSRDYAYALRARIYLALGEYGKAAADAKMVVDKYPLIGAADASEFENIYRSDANNPEIIFRGFASATLGSFTATTLNGAAPAGKDIKYNPSAVPFQWVVDLYENEDFRKSVYIAKVVKKDKGYLVNKFLEDKAYRDVQDKPNLKVGARYFSVAEVYLILVESALQTGDTPTAEKYLKALSKARGAEVSVVNMEALQAERTRELIGEGSRLRDMVRWSIPNNHDAFETQPGLEGFANTTPLKAQAPVGFYAYTWEFPQRDRQTNPQLIKNWPI", "values": [{"measurement": "glycan array binding signal (z-score)", "setting": "[1]", "result": -0.306}, {"measurement": "glycan array binding signal (z-score)", "setting": "[2]", "result": 0.224}, {"measurement": "glycan array binding signal (z-score)", "setting": "[3]", "result": -0.094}, {"measurement": "glycan array binding signal (z-score)", "setting": "[4]", "result": -0.121}, {"measurement": "glycan array binding signal (z-score)", "setting": "[5]", "result": 2.85}, {"measurement": "glycan array binding signal (z-score)", "setting": "[6]", "result": -0.144}, {"measurement": "glycan array binding signal (z-score)", "setting": "[7]", "result": 0.849}, {"measurement": "glycan array binding signal (z-score)", "setting": "[8]", "result": 1.21}, {"measurement": "glycan array binding signal (z-score)", "setting": "[9]", "result": 0.225}, {"measurement": "glycan array binding signal (z-score)", "setting": "[10]", "result": -0.848}, {"measurement": "glycan array binding signal (z-score)", "setting": "[11]", "result": -0.744}, {"measurement": "glycan array binding signal (z-score)", "setting": "[12]", "result": 2.72}, {"measurement": "glycan array binding signal (z-score)", "setting": "[13]", "result": -0.319}, {"measurement": "glycan array binding signal (z-score)", "setting": "[14]", "result": 6.32}, {"measurement": "glycan array binding signal (z-score)", "setting": "[15]", "result": 0.38}, {"measurement": "glycan array binding signal (z-score)", "setting": "[16]", "result": 0.322}, {"measurement": "glycan array binding signal (z-score)", "setting": "[17]", "result": 1.53}, {"measurement": "glycan array binding signal (z-score)", "setting": "[18]", "result": -0.003}, {"measurement": "glycan array binding signal (z-score)", "setting": "[19]", "result": 0.706}, {"measurement": "glycan array binding signal (z-score)", "setting": "[20]", "result": -0.298}, {"measurement": "glycan array binding signal (z-score)", "setting": "[21]", "result": 0.332}, {"measurement": "glycan array binding signal (z-score)", "setting": "[22]", "result": 0.359}, {"measurement": "glycan array binding signal (z-score)", "setting": "[23]", "result": -0.027}, {"measurement": "glycan array binding signal (z-score)", "setting": "[24]", "result": 0.733}, {"measurement": "glycan array binding signal (z-score)", "setting": "[25]", "result": 0.317}, {"measurement": "glycan array binding signal (z-score)", "setting": "[26]", "result": 2.09}, {"measurement": "glycan array binding signal (z-score)", "setting": "[27]", "result": 2.23}, {"measurement": "glycan array binding signal (z-score)", "setting": "[28]", "result": 2.71}]}]}
